A word on the inhibition: it is the change of the read-out against control, counted positive when it falls.

We go through 40 compounds from ChEMBL document CHEMBL3433997, “St. Jude Leishmania screening dataset” (2016).

For the first test, the target named is Hexose transporter 1 (Plasmodium falciparum) (UniProt O97467). The test can be described thus: ST_JUDE_LEISH: Cytotoxicity at 2uM final concentration against transgenic Leishmania Mexicana promastigotes LmPfHT that are glucose transport deficient and complemented with the Plasmodium falciparum hexose transporter. Activity is measured by DNA content using SYBR green in vitro. The format is functional.
Turning to `ON=C1CCc2cc(-c3[nH]c(-c4cccc(OCCNCc5ccc(F)cc5)c4)nc3-c3ccncc3)ccc21`, the inhibition came out at 9.15%.
In the case of `CC(C)[C@H](NC(=O)c1ccc(O)c(-c2ccc(Cl)c(Cl)c2)c1)C(=O)NCCN1CCCCC1`, the inhibition was determined as 1.9%.
Same read-out and setting: to `Cc1cc(N)c2cc(NC(=O)c3cccc4ccccc34)ccc2n1` belongs 1.19%.
Still for that read-out and setting: to `CC1(C)C2C=C(CN3CCC(NC(=O)Nc4ccc(Cl)c(Cl)c4)CC3)C1CC2` (stereo not given) belongs 7.57%.
Regarding `O=C(Nc1ccc(OC2CCN(Cc3ccc(F)cc3)C2)c(Cl)c1)c1ccsc1` (stereo not given), the inhibition amounted to 3.33%.
The same measure, in the same setting: to `CCOC(=O)c1c(-c2ccccc2)nc2c(sc3ccccc32)c1O` belongs 5.15%; to `C=CCOC(=O)N1CCC(CNCc2ccc(-c3cccc(-c4nc5cccc(C)c5[nH]4)c3)cc2)C1` (stereo not given), -0.4%; to `CC1(C)N=C(N)N=C(N)N1OCCCCON1C(N)=NC(N)=NC1(C)C`, 3.55%.
As to `COc1ccc2nccc(N/N=C/c3ccc([N+](=O)[O-])cc3)c2c1`, the inhibition was -1.77%.
For the compound `COCc1nc(-c2ccccc2)nc(N2CCN(C(=O)NC(C)C)CC2)c1Cc1ccccc1F`, the inhibition was found to be 6.85%.
Same read-out and setting: under `CCCNCc1ccc(-c2ccc(CN(CCOC)C(=O)CC3CCCC3=O)cc2)nc1` (stereo not given) stands 0.07%.
On the same count and under the same terms, under `O=C(Nc1ccc(Cl)cc1)c1ccc(S(=O)(=O)NCC2CCN(CC3CCCCC3)CC2)cc1` stands 1.04%; under `Fc1cccc(Cn2ncc3cc(Nc4ncnc5sc(C#Cc6ncc[nH]6)cc45)ccc32)c1`, 1.74%.
As for `CCCOc1ccc2ccccc2c1CNCCCCCCNCc1c(OCCC)ccc2ccccc12`, the inhibition is 1.04%.
Consider `CN1CCC(C(=O)N(Cc2ccc(-c3ccc(CNCCc4ccccc4)cn3)cc2)Cc2cccc(F)c2)CC1`, for which the inhibition came out at 0.98%.
Turning to `CC(Sc1nc(-c2ccccc2)c(-c2ccccc2)o1)C(=O)NC1CC1` (stereo not given), the inhibition was determined as 1.75%.
Take `COc1cc(C(=O)N2CCOC(CCN3CCC(Cc4ccc(F)cc4)CC3)(c3ccc(Cl)c(Cl)c3)C2)cc(OC)c1OC` (stereo not given): the inhibition stood at 7.29%.
Take `CN(CCCN(C)c1cc(NC(=O)c2cccc(F)c2)ccn1)Cc1cccc(O)c1`: the inhibition is 0.99%.
With `CN(CCN(C)CC(O)c1ccc(Cl)c(Cl)c1)CC(O)c1ccc(Cl)c(Cl)c1` (stereo not given), the inhibition is 9.66%.
With `Cc1cccc2nc(-c3cccc(-c4ccc(NC(=O)Nc5ccc(F)c(F)c5F)cc4)c3)[nH]c12`, the inhibition is 1.47%.
With `COc1cccc(CC(=O)NC2CCN(c3ccnc4cc(Cl)ccc34)C2)c1` (stereo not given), the inhibition was -0.46%.
Turning to `C=C(NC(=O)C1CCCCC1)C(=O)OC`, the inhibition came out at 2.29%.
As to `CC(C)=CC1C(C(=O)n2c(=N)[nH]c3ccccc32)C1(C)C` (stereo not given), the inhibition was determined as 7.8%.
For `CN(C)CCN(C)Cc1ccc(-c2cccc(-c3nc4ccccc4[nH]3)c2)cc1`, the inhibition was 1.04%.
Turning to `CC(C)C[C@H](NC(=O)OC(C)(C)C)C(=O)Nc1ccc(Cc2ccc(NC(=O)[C@H](CC(C)C)NC(=O)OC(C)(C)C)cc2)cc1`, the inhibition turned out to be 3.22%.
In the case of `COc1ccc(CN2CCC(NCc3ccc(C(F)(F)F)cc3)CC2)cc1`, the inhibition worked out at 14.1%.
The same measure, in the same setting: to `O=C(Nc1ccc(-c2ccc(-c3nc4ccccc4[nH]3)s2)cc1)Nc1ccsc1` belongs -0.46%; to `CCN(CC)Cc1cc(Nc2ccnc3cc(Cl)ccc23)ccc1O`, 2.29%; to `CC(=O)Nc1ncc(C(=O)Nc2cccc(-c3ccc(-c4nc5cccc(C)c5[nH]4)cc3)c2)s1`, 0.54%.
Still for that read-out and setting: under `COc1ccc(C23Oc4cc(OC)cc(OC)c4C2(O)C2(CC3c3ccccc3)SCCCS2)cc1` (stereo not given) stands -0.16%; under `CCOc1ccc(OCCCON2C(=N)N=C(N)NC2(C)C)cc1`, 0.06%; under `O=C(Nc1ccc2c(c1)CCC2)c1ccc(N2CCN(c3ccncc3)CC2)cn1`, 12.8%.
As for `O=C(NCCCCN1CCC(c2ccc3c(c2OCCN2CCCC2)CCCC3)CC1)c1ccc(-c2ccc(C(F)(F)F)cc2)cc1`, the inhibition worked out at 5.87%.
As for `Fc1ccc2[nH]c(-c3cccc(-c4ccc(CN5CCCCC5)cc4)c3)nc2c1`, the inhibition was found to be 3.6%.
`CC(C)N1CCN(C(CN2CCN(CCCOc3ccccc3-c3ccccc3)CC2)c2ccc(F)cc2)CC1` (stereo not given): the inhibition turned out to be 5.02%.
Take `Cc1ccccc1C1CCN(C2CCC(NC(=O)/C=C/c3ccc(F)c(F)c3)CC2)CC1` (stereo not given): the inhibition was -1.74%.
For `COc1cc(NC(=O)c2cc3c(C)nn(-c4cccc(C(F)(F)F)c4)c3s2)cc(OC)c1OC`, the inhibition is 1.29%.
With `O=C1OC(c2ccccc2)(c2ccccc2)CN1C1CCN(Cc2ccc(O)c(Cl)c2)C1` (stereo not given), the inhibition was 1.04%.
In the case of `c1ccc2c(c1)CN(Cc1cc3ccccc3[nH]1)CC1(CCN(Cc3c[nH]c4cnccc34)CC1)O2`, the inhibition was -0.02%.
Consider `Clc1nc(Cl)c2c(ccn2Cc2ccccc2)n1`, for which the inhibition was found to be 0.9%.

A further test deals with Glucose transporter (Leishmania mexicana) (UniProt O61059). As to the kind of experiment: ST_JUDE_LEISH: Cytotoxicity at 2uM final concentration against transgenic Leishmania Mexicana promastigotes LmGT2 that are glucose transport deficient and complemented with the L. Mexicana glucose transporter 2. Activity is measured by DNA content using SYBR green in vitro. The format is functional.
As to `ON=C1CCc2cc(-c3[nH]c(-c4cccc(OCCNCc5ccc(F)cc5)c4)nc3-c3ccncc3)ccc21`, the inhibition worked out at 10.8%.
`CC(C)[C@H](NC(=O)c1ccc(O)c(-c2ccc(Cl)c(Cl)c2)c1)C(=O)NCCN1CCCCC1`: the inhibition was -1.44%.
Consider `Cc1cc(N)c2cc(NC(=O)c3cccc4ccccc34)ccc2n1`, for which the inhibition came to 0%.
As for `CC1(C)C2C=C(CN3CCC(NC(=O)Nc4ccc(Cl)c(Cl)c4)CC3)C1CC2` (stereo not given), the inhibition was 7.92%.
Turning to `O=C(Nc1ccc(OC2CCN(Cc3ccc(F)cc3)C2)c(Cl)c1)c1ccsc1` (stereo not given), the inhibition worked out at 1.2%.
`CCOC(=O)c1c(-c2ccccc2)nc2c(sc3ccccc32)c1O`: the inhibition was determined as 5.35%.
In the case of `C=CCOC(=O)N1CCC(CNCc2ccc(-c3cccc(-c4nc5cccc(C)c5[nH]4)c3)cc2)C1` (stereo not given), the inhibition was -2.77%.
Consider `CC1(C)N=C(N)N=C(N)N1OCCCCON1C(N)=NC(N)=NC1(C)C`, for which the inhibition stood at 3.76%.
Regarding `COc1ccc2nccc(N/N=C/c3ccc([N+](=O)[O-])cc3)c2c1`, the inhibition was found to be 3.94%.
`COCc1nc(-c2ccccc2)nc(N2CCN(C(=O)NC(C)C)CC2)c1Cc1ccccc1F`: the inhibition worked out at 6.8%.
The same measure, in the same setting: under `CCCNCc1ccc(-c2ccc(CN(CCOC)C(=O)CC3CCCC3=O)cc2)nc1` (stereo not given) stands -9.43%; under `O=C(Nc1ccc(Cl)cc1)c1ccc(S(=O)(=O)NCC2CCN(CC3CCCCC3)CC2)cc1`, 1.4%.
As to `Fc1cccc(Cn2ncc3cc(Nc4ncnc5sc(C#Cc6ncc[nH]6)cc45)ccc32)c1`, the inhibition was -0.29%.
On the same count and under the same terms, to `CCCOc1ccc2ccccc2c1CNCCCCCCNCc1c(OCCC)ccc2ccccc12` belongs -1.19%.
Take `CN1CCC(C(=O)N(Cc2ccc(-c3ccc(CNCCc4ccccc4)cn3)cc2)Cc2cccc(F)c2)CC1`: the inhibition amounted to 4.08%.
For `CC(Sc1nc(-c2ccccc2)c(-c2ccccc2)o1)C(=O)NC1CC1` (stereo not given), the inhibition worked out at 0.3%.
For the compound `COc1cc(C(=O)N2CCOC(CCN3CCC(Cc4ccc(F)cc4)CC3)(c3ccc(Cl)c(Cl)c3)C2)cc(OC)c1OC` (stereo not given), the inhibition is 2.49%.
As for `CN(CCCN(C)c1cc(NC(=O)c2cccc(F)c2)ccn1)Cc1cccc(O)c1`, the inhibition is -0.68%.
Turning to `CN(CCN(C)CC(O)c1ccc(Cl)c(Cl)c1)CC(O)c1ccc(Cl)c(Cl)c1` (stereo not given), the inhibition was determined as 9.87%.
As for `Cc1cccc2nc(-c3cccc(-c4ccc(NC(=O)Nc5ccc(F)c(F)c5F)cc4)c3)[nH]c12`, the inhibition was determined as 3.22%.
As for `COc1cccc(CC(=O)NC2CCN(c3ccnc4cc(Cl)ccc34)C2)c1` (stereo not given), the inhibition stood at 1.48%.
Consider `C=C(NC(=O)C1CCCCC1)C(=O)OC`, for which the inhibition amounted to 0.41%.
Regarding `CC(C)=CC1C(C(=O)n2c(=N)[nH]c3ccccc32)C1(C)C` (stereo not given), the inhibition worked out at 5.36%.
As to `CN(C)CCN(C)Cc1ccc(-c2cccc(-c3nc4ccccc4[nH]3)c2)cc1`, the inhibition was determined as 0%.
The same measure, in the same setting: under `CC(C)C[C@H](NC(=O)OC(C)(C)C)C(=O)Nc1ccc(Cc2ccc(NC(=O)[C@H](CC(C)C)NC(=O)OC(C)(C)C)cc2)cc1` stands 2.99%; under `COc1ccc(CN2CCC(NCc3ccc(C(F)(F)F)cc3)CC2)cc1`, 14%.
As for `O=C(Nc1ccc(-c2ccc(-c3nc4ccccc4[nH]3)s2)cc1)Nc1ccsc1`, the inhibition was determined as 4.17%.
Turning to `CCN(CC)Cc1cc(Nc2ccnc3cc(Cl)ccc23)ccc1O`, the inhibition worked out at 4.65%.
Regarding `CC(=O)Nc1ncc(C(=O)Nc2cccc(-c3ccc(-c4nc5cccc(C)c5[nH]4)cc3)c2)s1`, the inhibition worked out at 0.54%.
Still for that read-out and setting: to `COc1ccc(C23Oc4cc(OC)cc(OC)c4C2(O)C2(CC3c3ccccc3)SCCCS2)cc1` (stereo not given) belongs 1.15%.
In the case of `CCOc1ccc(OCCCON2C(=N)N=C(N)NC2(C)C)cc1`, the inhibition was determined as 0.05%.
Still for that read-out and setting: under `O=C(Nc1ccc2c(c1)CCC2)c1ccc(N2CCN(c3ccncc3)CC2)cn1` stands 14.7%.
With `O=C(NCCCCN1CCC(c2ccc3c(c2OCCN2CCCC2)CCCC3)CC1)c1ccc(-c2ccc(C(F)(F)F)cc2)cc1`, the inhibition amounted to 4%.
The same measure, in the same setting: under `Fc1ccc2[nH]c(-c3cccc(-c4ccc(CN5CCCCC5)cc4)c3)nc2c1` stands 2.43%.
As to `CC(C)N1CCN(C(CN2CCN(CCCOc3ccccc3-c3ccccc3)CC2)c2ccc(F)cc2)CC1` (stereo not given), the inhibition was 5.95%.
Consider `Cc1ccccc1C1CCN(C2CCC(NC(=O)/C=C/c3ccc(F)c(F)c3)CC2)CC1` (stereo not given), for which the inhibition was -1.27%.
Consider `COc1cc(NC(=O)c2cc3c(C)nn(-c4cccc(C(F)(F)F)c4)c3s2)cc(OC)c1OC`, for which the inhibition came out at 2.46%.
Consider `O=C1OC(c2ccccc2)(c2ccccc2)CN1C1CCN(Cc2ccc(O)c(Cl)c2)C1` (stereo not given), for which the inhibition is -0.68%.
With `c1ccc2c(c1)CN(Cc1cc3ccccc3[nH]1)CC1(CCN(Cc3c[nH]c4cnccc34)CC1)O2`, the inhibition is -0.44%.
With `Clc1nc(Cl)c2c(ccn2Cc2ccccc2)n1`, the inhibition came out at 2.54%.
